Test [1] has as its target Myc proto-oncogene protein (Homo sapiens) (UniProt P01106). The experiment in a line: ATG_Myc_CIS: Attagene CIS-FACTORIAL HepG2 Assay for human Myelocytomatosis (Myc) Proto-Oncogene Transcription Factor (AID 2282990). The conditions noted are these: HepG2, Attagene cis-reporter transcription factor activity; actives raise or lower the signal. In short, it runs like this: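 HepG2 cells transiently transfected with multiple cis-promoter-driven reporter transcription units, so endogenous TF activity is read. After 24 h compound exposure, reporter mRNA was quantified by RT-PCR, 6-FAM labelling, HpaI digestion and capillary electrophoresis; bidirectional fit versus DMSO.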

A short description of test [2]: ATG_NF_kB_CIS: Attagene CIS-FACTORIAL HepG2 Assay for human Nuclear Factor Kappa B (NF-kB) (AID 2282991). The settings on record: HepG2 Attagene cis-factorial NF-kB reporter mRNA; actives raise or lower the signal. In short, it runs like this: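 Read-out: reporter transcript levels quantified by RT-PCR plus capillary electrophoresis of 6-FAM-labelled, HpaI-cut fragments. Transfected HepG2 cells, 24 h compound exposure, endogenous NF-kB-driven cis element; gain or loss scored versus DMSO.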

Test [3] in a line: ATG_NRF2_ARE_CIS: Attagene CIS-FACTORIAL HepG2 Assay for human Nuclear Factor Erythroid 2 Related Factor 2 (NFR2) response to Antioxidant Response Elements (ARE) (AID 2282992). The settings on record: HepG2 Attagene ARE/NRF2 reporter, transcription factor activity; actives raise or lower the signal. A digest of the protocol:
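Using transiently transfected HepG2 cells exposed for 24 h, reporter mRNA levels were determined by RT-PCR with fluorescent primer extension and capillary electrophoresis, analysed for gain or loss of signal against DMSO.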

The nature of test [4]: ATG_Oct_MLP_CIS: Attagene CIS-FACTORIAL HepG2 Assay for human Octamer-Binding Transcription Factor (Oct) (AID 2282993). The settings on record: HepG2 Attagene cis-factorial Oct reporter, mRNA; actives raise or lower the signal. In short, it runs like this: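 Multiplexed cis-reporter assay in human liver HepG2 cells, 24 h incubation. Reporter RNA amplified and labelled, then resolved by capillary electrophoresis; DMSO serves as negative control and baseline.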

Test [5] deals with human Peroxisome Proliferator-activated Receptor alpha (PPARa), PPARA (gene 5465) (UniProt Q07869). Description: ATG_PPARa_TRANS: Attagene TRANS-FACTORIAL HepG2 Assay for human Peroxisome Proliferator-activated Receptor alpha (PPARa) (AID 2283001; active means hit-call score of the fitted dose curve at least 0.9, where 1 is the maximum). In short, it runs like this:
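Exposure: 24 h, transiently transfected HepG2 cells. Endpoint: GAL4-UAS reporter mRNA, RT-PCR with capillary electrophoresis fluorescence. Baseline: DMSO; increases fitted.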

Test [6] concerns the target human Retinoic Acid Receptor beta (RARb), RARB (gene 5915) (UniProt P10826). Description: ATG_RARb_TRANS: Attagene TRANS-FACTORIAL HepG2 Assay for human Retinoic Acid Receptor beta (AID 2283004; active means hit-call score of the fitted dose curve at least 0.9, where 1 is the maximum). In short, it runs like this:
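Induction of reporter mRNA from a chimeric RARb-Gal4 construct was measured by RT-PCR, FAM labelling, HpaI digestion and capillary electrophoresis. Measurements followed 24 h compound treatment of transiently transfected human HepG2 liver cells, with DMSO as baseline.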

Test [7] concerns the target Retinoic acid receptor alpha (Homo sapiens) (UniProt P10276). Description: ATG_RARa_TRANS: Attagene TRANS-FACTORIAL HepG2 Assay for human Retinoic Acid Receptor alpha (RARa) (AID 2283005; active means hit-call score of the fitted dose curve at least 0.9, where 1 is the maximum). In short, it runs like this:
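HepG2 cells transiently transfected with multiple reporter units expressing chimeric RARα-GAL4 fusion, with GAL4-UAS-driven reporters. After 24 h compound exposure, reporter mRNA induction quantified by RT-PCR and capillary electrophoresis with fluorescent labeling; gain-of-signal fitted relative to DMSO control.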

In test [8] the target is human Peroxisome Proliferator-activated Receptor delta (PPARd), PPARD (gene 5467) (UniProt Q03181). The experiment in a line: ATG_PPARd_TRANS: Attagene TRANS-FACTORIAL HepG2 Assay for human Peroxisome Proliferator-activated Receptor delta (PPARd) (AID 2283002; active means hit-call score of the fitted dose curve at least 0.9, where 1 is the maximum). In short, it runs like this:
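HepG2 cells transiently transfected with multiplexed GAL4-UAS reporter units and exogenous chimeric NR-Gal4 proteins; 24 h compound exposure. Reporter mRNA measured by RT-PCR, 6-FAM labelling, HpaI digestion and capillary electrophoresis; gain of signal versus DMSO.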

For test [9], the target named is Peroxisome proliferator-activated receptor gamma (Homo sapiens) (UniProt P37231). The experiment in a line: ATG_PPARg_TRANS: Attagene TRANS-FACTORIAL HepG2 Assay for human Peroxisome Proliferator-activated Receptor-gamma (PPARg) (AID 2283007; active means hit-call score of the fitted dose curve at least 0.9, where 1 is the maximum). In short, it runs like this: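 Read-out: reporter mRNA induction, detected by fluorescence after RT-PCR and capillary electrophoresis. Transiently transfected human HepG2 liver cells carrying a chimeric NR-Gal4 construct were dosed for 24 h; activity was fitted upward relative to DMSO.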

For test [10], the target named is Nuclear receptor subfamily 1 group I member 2 (Homo sapiens) (UniProt O75469). Description: ATG_PXR_TRANS: Attagene TRANS-FACTORIAL HepG2 Assay for human Pregnane X Receptor (PXR) (AID 2283008; active means hit-call score of the fitted dose curve at least 0.9, where 1 is the maximum). A digest of the protocol:
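Multiplexed TRANS reporter panel in HepG2; this component tracks PXR-Gal4-driven reporter mRNA after 24 h dosing, measured by RT-PCR with capillary electrophoresis fluorescence, fitted against DMSO.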

Test [11] deals with human RAR-related Orphan Receptor gamma (RORg), RORC (gene 6097) (UniProt P51449). The experiment in a line: ATG_RORg_TRANS: Attagene TRANS-FACTORIAL HepG2 Assay for human RAR-related Orphan Receptor gamma (RORg) (AID 2283011; active means hit-call score of the fitted dose curve at least 0.9, where 1 is the maximum). In short, it runs like this:
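Reporter transcripts from a transfected RORg-GAL4 chimera in HepG2 cells were quantified 24 h after dosing by RT-PCR, 6-FAM labelling, HpaI digestion and capillary electrophoresis; increases over DMSO baseline were fitted.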

For test [12], the target named is human RAR-related Orphan Receptor beta (RORb), RORB (gene 6096) (UniProt Q92753). The experiment in a line: ATG_RORb_TRANS: Attagene TRANS-FACTORIAL HepG2 Assay for human RAR-related Orphan Receptor beta (RORb) (AID 2283010; active means hit-call score of the fitted dose curve at least 0.9, where 1 is the maximum). A digest of the protocol: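 Multiplexed transcription-factor reporter assay: HepG2 cells transiently carrying NR-Gal4/GAL4-UAS constructs, 24 h treatment, mRNA quantified by RT-PCR plus capillary electrophoresis fluorescence; activity scored as induction over DMSO.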

Test [13] deals with human Retinoic Acid Receptor gamma (RARg), RARG (gene 5916) (UniProt P13631). Description: ATG_RARg_TRANS: Attagene TRANS-FACTORIAL HepG2 Assay for human Retinoic Acid Receptor gamma (RARg) (AID 2283009; active means hit-call score of the fitted dose curve at least 0.9, where 1 is the maximum). A digest of the protocol: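 Gain-of-signal relative to DMSO is reported from fluorescent capillary electrophoresis of RT-PCR reporter products. These came from HepG2 cells expressing transfected RARg-GAL4 chimeras with UAS reporters, harvested 24 h after dosing.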

For test [14], the target named is Cellular tumor antigen p53 (Homo sapiens) (UniProt P04637). Description: ATG_p53_CIS: Attagene CIS-FACTORIAL HepG2 Assay for human p53 Transcription Factor (AID 2282994). The conditions noted are these: HepG2 p53 cis-element reporter, Attagene mRNA; actives raise or lower the signal. In short, it runs like this: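 In HepG2 cells, reporter transcription units under cis-regulatory promoters were transiently introduced. Following 24 h treatment, RNA was processed to labelled, digested cDNA fragments read by capillary electrophoresis; fitting was bidirectional versus DMSO.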

Inconclusive results are not listed. Activity calls are given as the source filed them. How the source made its calls, unless noted: active means hit-call score of the fitted dose curve at least 0.9, where 1 is the maximum; inactive means score below 0.9.

Peroxisome proliferator-activated receptor gamma (Homo sapiens), sequence (P37231 whole entry, looked up, the tested form may be a part): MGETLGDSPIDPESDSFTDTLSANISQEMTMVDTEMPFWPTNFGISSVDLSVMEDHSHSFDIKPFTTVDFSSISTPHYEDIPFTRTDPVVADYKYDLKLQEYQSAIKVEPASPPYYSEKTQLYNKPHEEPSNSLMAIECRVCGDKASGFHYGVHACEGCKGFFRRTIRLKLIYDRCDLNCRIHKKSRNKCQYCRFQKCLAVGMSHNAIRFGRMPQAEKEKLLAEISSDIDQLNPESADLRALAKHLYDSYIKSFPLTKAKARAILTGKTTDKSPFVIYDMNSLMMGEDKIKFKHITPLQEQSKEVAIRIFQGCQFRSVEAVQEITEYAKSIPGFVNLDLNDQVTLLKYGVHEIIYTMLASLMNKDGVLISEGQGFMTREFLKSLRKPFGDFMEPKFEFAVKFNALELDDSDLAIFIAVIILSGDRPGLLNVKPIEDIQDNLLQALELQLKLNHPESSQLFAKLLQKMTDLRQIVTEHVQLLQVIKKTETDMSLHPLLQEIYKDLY
Retinoic acid receptor alpha (Homo sapiens), sequence (P10276 whole entry, looked up, the tested form may be a part): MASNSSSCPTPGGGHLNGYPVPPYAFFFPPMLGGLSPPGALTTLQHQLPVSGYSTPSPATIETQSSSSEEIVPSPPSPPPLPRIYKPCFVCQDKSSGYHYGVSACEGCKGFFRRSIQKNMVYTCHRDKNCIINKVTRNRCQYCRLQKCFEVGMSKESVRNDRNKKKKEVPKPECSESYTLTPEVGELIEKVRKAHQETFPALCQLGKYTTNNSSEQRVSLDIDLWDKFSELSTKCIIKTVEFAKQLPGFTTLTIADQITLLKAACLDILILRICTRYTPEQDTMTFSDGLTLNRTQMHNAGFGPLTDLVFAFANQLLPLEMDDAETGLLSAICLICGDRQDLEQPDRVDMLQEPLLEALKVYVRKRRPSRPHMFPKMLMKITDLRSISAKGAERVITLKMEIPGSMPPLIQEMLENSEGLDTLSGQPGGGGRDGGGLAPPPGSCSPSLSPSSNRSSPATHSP
Myc proto-oncogene protein (Homo sapiens), sequence (P01106 whole entry, looked up): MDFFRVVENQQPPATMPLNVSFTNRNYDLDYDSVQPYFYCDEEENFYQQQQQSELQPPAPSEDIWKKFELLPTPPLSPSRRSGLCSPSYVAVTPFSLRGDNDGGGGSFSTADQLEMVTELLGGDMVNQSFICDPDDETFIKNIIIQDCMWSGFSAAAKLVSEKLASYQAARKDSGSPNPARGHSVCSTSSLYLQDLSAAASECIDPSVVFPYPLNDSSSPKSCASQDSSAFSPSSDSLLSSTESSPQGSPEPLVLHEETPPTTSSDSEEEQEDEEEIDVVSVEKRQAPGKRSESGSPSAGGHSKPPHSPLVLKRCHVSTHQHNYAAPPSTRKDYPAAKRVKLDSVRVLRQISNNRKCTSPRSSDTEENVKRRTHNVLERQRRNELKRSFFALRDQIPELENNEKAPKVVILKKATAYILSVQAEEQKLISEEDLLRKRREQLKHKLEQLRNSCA
human Peroxisome Proliferator-activated Receptor delta (PPARd), PPARD (gene 5467), sequence (Q03181 whole entry, looked up, the tested form may be a part): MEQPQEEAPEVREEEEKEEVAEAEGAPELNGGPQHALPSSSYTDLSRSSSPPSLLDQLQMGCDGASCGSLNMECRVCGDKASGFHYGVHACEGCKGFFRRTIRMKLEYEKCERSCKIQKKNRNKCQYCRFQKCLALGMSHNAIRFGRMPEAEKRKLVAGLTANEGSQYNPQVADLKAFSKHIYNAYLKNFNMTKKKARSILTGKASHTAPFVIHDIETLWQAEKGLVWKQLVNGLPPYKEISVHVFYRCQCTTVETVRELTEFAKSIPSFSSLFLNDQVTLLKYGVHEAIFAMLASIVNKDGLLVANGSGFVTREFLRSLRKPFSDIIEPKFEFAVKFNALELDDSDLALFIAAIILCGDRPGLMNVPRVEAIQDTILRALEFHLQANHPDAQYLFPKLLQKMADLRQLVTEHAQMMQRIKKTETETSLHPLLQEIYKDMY
human RAR-related Orphan Receptor beta (RORb), RORB (gene 6096), sequence (Q92753 whole entry, looked up, the tested form may be a part): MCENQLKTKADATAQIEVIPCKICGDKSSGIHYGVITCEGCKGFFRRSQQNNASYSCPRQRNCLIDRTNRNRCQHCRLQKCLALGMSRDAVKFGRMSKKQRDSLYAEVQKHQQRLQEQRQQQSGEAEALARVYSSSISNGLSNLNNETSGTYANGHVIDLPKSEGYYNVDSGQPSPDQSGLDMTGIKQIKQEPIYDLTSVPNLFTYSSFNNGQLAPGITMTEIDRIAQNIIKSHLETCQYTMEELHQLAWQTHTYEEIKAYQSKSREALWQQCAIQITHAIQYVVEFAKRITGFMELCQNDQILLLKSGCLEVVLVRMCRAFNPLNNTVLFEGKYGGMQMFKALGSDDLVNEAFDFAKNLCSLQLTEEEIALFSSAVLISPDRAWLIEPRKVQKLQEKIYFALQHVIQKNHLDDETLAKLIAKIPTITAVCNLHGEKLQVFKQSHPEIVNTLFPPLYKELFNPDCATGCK
Cellular tumor antigen p53 (Homo sapiens), sequence (P04637 whole entry, looked up, the tested form may be a part): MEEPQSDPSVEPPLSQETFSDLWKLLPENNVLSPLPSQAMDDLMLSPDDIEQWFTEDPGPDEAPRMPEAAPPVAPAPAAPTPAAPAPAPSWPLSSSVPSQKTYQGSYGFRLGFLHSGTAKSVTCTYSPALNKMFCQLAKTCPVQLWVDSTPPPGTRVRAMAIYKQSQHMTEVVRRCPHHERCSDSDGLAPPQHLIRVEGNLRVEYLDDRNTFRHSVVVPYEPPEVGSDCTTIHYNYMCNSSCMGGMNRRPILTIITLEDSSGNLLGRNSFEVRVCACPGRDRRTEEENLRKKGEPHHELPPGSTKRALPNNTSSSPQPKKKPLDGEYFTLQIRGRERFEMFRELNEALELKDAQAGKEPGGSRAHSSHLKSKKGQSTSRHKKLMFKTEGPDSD
Nuclear receptor subfamily 1 group I member 2 (Homo sapiens), sequence (O75469 whole entry, looked up, the tested form may be a part): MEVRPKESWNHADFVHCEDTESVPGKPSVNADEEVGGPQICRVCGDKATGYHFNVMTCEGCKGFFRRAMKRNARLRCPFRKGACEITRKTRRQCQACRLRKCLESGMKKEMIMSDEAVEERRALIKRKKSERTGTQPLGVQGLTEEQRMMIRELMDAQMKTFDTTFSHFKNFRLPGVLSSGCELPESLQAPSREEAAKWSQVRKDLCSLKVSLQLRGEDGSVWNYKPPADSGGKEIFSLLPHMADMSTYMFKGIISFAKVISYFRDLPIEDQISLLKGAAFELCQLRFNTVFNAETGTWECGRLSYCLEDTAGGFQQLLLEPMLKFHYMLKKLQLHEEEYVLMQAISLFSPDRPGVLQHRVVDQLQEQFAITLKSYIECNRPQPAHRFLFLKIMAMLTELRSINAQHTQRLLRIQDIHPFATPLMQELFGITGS
human Retinoic Acid Receptor gamma (RARg), RARG (gene 5916), sequence (P13631 whole entry, looked up, the tested form may be a part): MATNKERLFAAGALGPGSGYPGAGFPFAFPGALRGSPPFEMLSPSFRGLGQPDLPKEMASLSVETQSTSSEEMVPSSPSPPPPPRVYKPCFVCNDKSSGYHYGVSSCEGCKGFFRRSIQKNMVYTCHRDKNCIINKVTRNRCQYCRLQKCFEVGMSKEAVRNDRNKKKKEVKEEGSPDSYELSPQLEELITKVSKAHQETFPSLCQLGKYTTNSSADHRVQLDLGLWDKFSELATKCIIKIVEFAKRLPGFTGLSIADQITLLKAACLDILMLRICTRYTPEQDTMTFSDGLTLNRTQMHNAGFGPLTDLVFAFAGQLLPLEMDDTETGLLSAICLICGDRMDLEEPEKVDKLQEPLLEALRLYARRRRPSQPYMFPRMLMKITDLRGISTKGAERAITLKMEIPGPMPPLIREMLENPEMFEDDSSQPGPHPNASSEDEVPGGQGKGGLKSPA
human Peroxisome Proliferator-activated Receptor alpha (PPARa), PPARA (gene 5465), sequence (Q07869 whole entry, looked up, the tested form may be a part): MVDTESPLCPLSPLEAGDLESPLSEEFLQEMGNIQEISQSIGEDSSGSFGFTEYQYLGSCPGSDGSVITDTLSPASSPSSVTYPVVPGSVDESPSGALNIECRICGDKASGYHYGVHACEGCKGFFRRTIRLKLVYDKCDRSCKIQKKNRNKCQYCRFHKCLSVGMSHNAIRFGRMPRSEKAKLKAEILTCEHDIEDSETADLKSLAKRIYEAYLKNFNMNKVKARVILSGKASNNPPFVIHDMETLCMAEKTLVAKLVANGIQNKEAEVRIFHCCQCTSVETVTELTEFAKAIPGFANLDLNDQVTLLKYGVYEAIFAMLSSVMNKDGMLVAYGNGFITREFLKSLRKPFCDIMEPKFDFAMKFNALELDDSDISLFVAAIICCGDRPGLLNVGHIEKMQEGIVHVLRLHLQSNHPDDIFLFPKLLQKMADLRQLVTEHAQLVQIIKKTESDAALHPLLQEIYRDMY
human RAR-related Orphan Receptor gamma (RORg), RORC (gene 6097), sequence (P51449 whole entry, looked up, the tested form may be a part): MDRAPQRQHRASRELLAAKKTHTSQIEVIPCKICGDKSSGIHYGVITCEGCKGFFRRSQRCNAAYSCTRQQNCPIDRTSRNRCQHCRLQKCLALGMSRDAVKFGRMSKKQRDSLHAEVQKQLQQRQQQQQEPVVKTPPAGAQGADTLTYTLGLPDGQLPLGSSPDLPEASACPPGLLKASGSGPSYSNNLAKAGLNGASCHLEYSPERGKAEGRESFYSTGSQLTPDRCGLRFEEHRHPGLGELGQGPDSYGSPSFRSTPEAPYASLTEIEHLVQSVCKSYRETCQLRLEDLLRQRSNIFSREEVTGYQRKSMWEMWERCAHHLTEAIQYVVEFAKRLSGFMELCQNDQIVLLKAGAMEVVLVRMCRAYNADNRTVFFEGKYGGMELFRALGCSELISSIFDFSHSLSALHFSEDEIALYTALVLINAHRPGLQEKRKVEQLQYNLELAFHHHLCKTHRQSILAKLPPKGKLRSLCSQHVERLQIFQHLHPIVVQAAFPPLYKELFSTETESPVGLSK

In the case of `CC1(C)C(=O)N(Cl)C(=O)N1Br`, the call in [1], in [2], in test [3], in [4], in [5] and in [6] was inactive. In addition, the result in test [7] was inactive.
`CC(=O)CC(=O)Nc1ccccc1`: the result in test [1], in test [2], in [3], in [4], in test [5] and in test [8] was inactive. The compound was called inactive in test [9] and in test [10].
Turning to `OC[C@H]1O[C@@H]2O[C@H]3[C@H](O)[C@@H](O)[C@@H](O[C@H]4[C@H](O)[C@@H](O)[C@@H](O[C@H]5[C@H](O)[C@@H](O)[C@@H](O[C@H]6[C@H](O)[C@@H](O)[C@@H](O[C@H]7[C@H](O)[C@@H](O)[C@@H](O[C@H]8[C@H](O)[C@@H](O)[C@@H](O[C@H]9[C@H](O)[C@@H](O)[C@@H](O[C@H]1[C@H](O)[C@H]2O)O[C@@H]9CO)O[C@@H]8CO)O[C@@H]7CO)O[C@@H]6CO)O[C@@H]5CO)O[C@@H]4CO)O[C@@H]3CO`, the compound was classed as inactive in test [1], in test [2], in [3], in [4], in test [9] and in test [11].
As usually defined, the AC50 is the midpoint of the concentration-response curve, whichever way the signal moves. Regarding `BrCc1cccc(Oc2ccccc2)c1`, the compound was classed as inactive in [1], in test [2], in [4] and in [5]. Also, the values for the AC50 in test [3], in [9] and in [10] were 58.4 µM (active), 44.8 µM (active) and 43.3 µM (active), respectively.
As for `O=C(CS)OCCOC(=O)CS`, the outcome in [1], in test [4], in test [5], in test [9] and in test [12] was inactive. The AC50 in test [2] was 43.8 µM (active); in test [3], 148 µM (active).
As for `C=CC(C)C#N` (centres undefined), the call in test [1], in [2], in test [3], in [4], in [8] and in [6] was inactive. In addition, the result in test [7], in [9], in test [10], in test [13] and in test [11] was inactive.
In the case of `FC(F)(F)COCC(F)(F)F`, the compound was called inactive in [1], in test [2], in test [3], in [14], in test [5] and in test [7]. Moreover, in [10], the outcome was inactive.
`CC(=O)OCCCc1ccccc1`: the compound was called inactive in [1], in test [2], in test [3], in test [7] and in test [13].
`CCO/C=C1\N=C(c2ccccc2)OC1=O`: the result in test [1], in [2], in test [4], in [14], in [5] and in test [8] was inactive. Besides, in test [9], the outcome was inactive.
In the case of `C=CCOC(=O)CCCCCC`, the compound was classed as inactive in test [1], in test [2], in test [3], in test [8], in test [9] and in [10]. Moreover, the compound was classed as inactive in [11].
With `Nc1c(S(=O)(=O)O)cc(Br)c2c1C(=O)c1ccccc1C2=O`, the result in test [1], in test [2] and in test [5] was inactive. Besides, the figures for the AC50 in [3], in test [9] and in test [10] were 73.8 µM (active), 27.5 µM (active) and 40.2 µM (active), respectively.
Regarding `COCCOC(=O)c1ccccc1C(=O)OCCOC`, the call in test [1], in [2], in test [3], in test [5], in test [8] and in [9] was inactive. In addition, the compound was called inactive in [10], in [12] and in [11].
`OCCOCCN1CCN(C2=Nc3ccccc3Sc3ccccc32)CC1`: the compound was called inactive in [1], in [2] and in test [13]. The AC50 in test [3] is 176 µM (active); in [14], 75.8 µM (active); in [10], 5.77 µM (active).
With `OCC(O)c1ccccc1` (centres undefined), the call in [1], in test [2], in test [4], in test [8], in test [10] and in test [12] was inactive.
Regarding `CN(C)c1cccc(O)c1`, the compound was classed as inactive in test [1], in test [2], in [4], in test [5] and in test [8].
